Hit rate of the full screen: of about 360,000 compounds, about 810 (0.23%) were called active. Cut-off read from the data, not from the text of the source: active = potentiation above about 50%; inconclusive = mostly about 30% to 49%; inactive = weaker than that. What follows is part of a selection rich in actives, with near analogues and random picks from the rest.
target: D(2) dopamine receptor (Homo sapiens) (UniProt P14416); test: Beta-Arrestin HTS for Positive Allosteric Modulators of the Human D2 Dopamine Receptor: Potentiators; details: DiscoveRx D2 beta-arrestin cells, luminescence, 90 min; hits give high values; 100% = 57 uM dopamine signal
Sequence (P14416 whole entry, looked up): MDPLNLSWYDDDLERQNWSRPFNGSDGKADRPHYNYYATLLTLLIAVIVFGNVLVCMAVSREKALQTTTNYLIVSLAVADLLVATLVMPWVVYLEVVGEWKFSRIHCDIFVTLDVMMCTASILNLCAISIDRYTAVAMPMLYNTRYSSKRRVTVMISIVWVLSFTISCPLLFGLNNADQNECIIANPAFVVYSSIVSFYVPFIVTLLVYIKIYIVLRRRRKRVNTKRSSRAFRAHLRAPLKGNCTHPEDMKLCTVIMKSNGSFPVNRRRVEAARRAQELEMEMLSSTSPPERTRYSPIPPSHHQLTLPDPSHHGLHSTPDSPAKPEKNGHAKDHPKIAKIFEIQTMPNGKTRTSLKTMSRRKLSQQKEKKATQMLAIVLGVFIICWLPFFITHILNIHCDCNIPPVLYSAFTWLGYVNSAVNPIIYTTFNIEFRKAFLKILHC
Source text: There is great interest in identifying small molecule ligands for G-protein coupled receptors (GPCRs) as nearly 50% of all FDA-approved drugs target these important receptor proteins. […] Amongst the dopamine receptors (DARs), the D2 is arguably one of the most validated drug targets in neurology and psychiatry. For instance, all receptor-based antiparkinsonian drugs primarily work via stimulating the D2 DAR, whereas all FDA-approved antipsychotic agents are antagonists of this receptor. The D2 DAR is also therapeutically targeted in other disorders such as restless legs syndrome, tardive dyskinesia, Tourette's syndrome, and hyperprolactinemia.
To this end, a miniaturized qHTS screen was developed to be screened against the Molecular Libraries Small Molecule Repository (MLSMR). This assay seeks to identify potentiators against the D2 DAR.
NIH Molecular Libraries Probe Production Network [MLPCN]
NIH Chemical Genomics Center [NCGC]
PI Name: David Sibley, National Institutes of Neurological Disorders and Stroke
DiscoveRx D2 cells were thawed from frozen stock and seeded at 2,100 cells/ 3 uL/well media (DiscoveRx Plating Reagent 2) with MultiDrop Combi dispenser (Thermo Scientific, Logan, UT) onto white tissue culture treated 1536-well Aurora plates (Brooks Automation, Chelmsford, MA) and allowed to attach overnight at 37 deg C, 5% CO2. Next, 23 nL/well of compound solutions in DMSO were added with a pintool transfer (Kalypsis, San Diego, CA). As the positive control, 1 uL/well dopamine (EC100, 57 uM final concentration) diluted in buffer (HBSS + 10 mM HEPES + SMB + 0.1 %Tween-20) was dispensed to 1 column of each plate. EC20 (Dopamine at 50 nM final concentration) was dispensed to the rest of the plate except columns 1 &2 which were used as negative control (EC=0, buffer only), 1 uL/well as well. The cells were stimulated by compounds and dopamine for 90 minutes at 37 deg C, 5% CO2, after which 1.5 uL/well of DiscoveRx detection reagent was added with BioRAPTR FRD dispenser. The detection reagent was prepared by mixing of Galacton Star Substrate, Emerald II solution and PathHunter buffer (supplied by the assay kit) together at 1:5:19 proportion accordingly just prior to dispensing. The plates were incubated at ambient temperature for 1 hour and then the luminescent signal was read on ViewLux plate reader (PerkinElmer, Waltham, MA).

| SMILES | potentiation |
| --- | --- |
| O=C(Nc1ccccc1F)c1ccc(Cn2cc(Br)cn2)cc1 | -6.63% (inactive) |
| O=C(NCCCn1ccnc1)C(=O)NCC1OCCN1S(=O)(=O)c1cc(F)ccc1F (stereo not drawn) | -2.44% (inactive) |
| COc1cccc(N2CC(C(=O)NCc3n[nH]c(=O)c4ccccc34)CC2=O)c1 (stereo not drawn) | -3.09% (inactive) |
| Cc1ccc(S(=O)(=O)N2CCC3(CC2)OCCO3)c(C)c1 | -6.31% (inactive) |
| O=C(NCc1ccccc1)C(c1ccccc1)N(C(=O)c1csnn1)c1ccc(F)cc1 (stereo not drawn) | 0.0815% (inactive) |
| O=C(Cc1c[nH]c2ccccc12)N/N=C/c1cccc(F)c1 | -9.63% (inactive) |
| Cc1csc(NC(=O)C2CCCN2C(=O)OCC(C)C)n1 (stereo not drawn) | -5.09% (inactive) |
| N/C(=N\OC(=O)Cc1ccccc1[N+](=O)[O-])c1ccc(Br)cc1 | 18.7% (inactive) |
| Cn1ncc2c(N3CCCCC3)nc(NCCCO)nc21 | -3.76% (inactive) |
| COC(=O)[C@H]1C[C@H](OC(=O)NCc2ccccc2)[C@@]2(O)CN(S(=O)(=O)c3ccc(C)cc3)CC2[C@H]1C(=O)OC (stereo partly drawn) | -0.0644% (inactive) |
| COc1ccc(-c2nnc(SC(C)C(=O)NC3CC3)o2)cc1 (stereo not drawn) | 0.965% (inactive) |
| CCCCC(=O)N1CC2(C)CN(C(=O)CCCC)CC(C)(C1)C2=O | 12.6% (inactive) |
| CN1OC[C@@H]2CN(C(=O)C(C)(C)C)[C@H](c3ccc(-n4ccnc4)cc3)C[C@@H]21 | -5.65% (inactive) |
| CC1=C(C(=O)N(C(C)C)C(C)C)CC(CC(=O)NCC2CCCCC2)C(=O)N1Cc1ccccc1 (stereo not drawn) | 1.77% (inactive) |
| O=C(Cc1ccc(S(=O)(=O)N2CCOCC2)s1)N1CCN(c2ccc(C(F)(F)F)cc2[N+](=O)[O-])CC1 | -0.0198% (inactive) |
| N/C(=N\OC(=O)N1c2ccccc2Sc2ccccc21)c1ccc(Br)cc1 | 86.3% (active) |
| S=C(Nc1cccc(Cl)c1)Nc1ccc2cn[nH]c2c1 | 60.4% (active) |
| O=C1C=C(c2cccc(Br)c2)C[C@@H](c2ccc(F)cc2)C1 | -7.26% (inactive) |
| COCCCn1c(C(=O)NC2CCCCC2)cc2c(=O)n3cccc(C)c3nc21 | -4.49% (inactive) |
| O=C(Nc1cc(F)ccc1F)c1ccc2c(=O)n3c(nc2c1)CCC3 | -9.48% (inactive) |

| SMILES | potentiation |
| --- | --- |
| COc1cccc(NC(=O)C2(C)CCN2C(=O)CCC2CCCC2)c1 (stereo not drawn) | -1.05% (inactive) |
| Nc1ccc(-n2nncc2-c2ccco2)cc1 | -3.62% (inactive) |
| COCCCNC(=O)Cn1c(=O)n(Cc2ccccc2Cl)c(=O)c2cc(OC)c(OC)cc21 | -14.1% (inactive) |
| Cc1c(C=O)c2ccccn2c1C(=O)c1ccncc1 | 13.6% (inactive) |
| CCO[C@@H]1OC(C(=O)NC2CC2)=C[C@H](C)[C@H]1CCCO | -6.01% (inactive) |
| O=C(NCCc1nnc2ccc(SCC(=O)N3CCOCC3)nn12)c1ccccc1 | 1.02% (inactive) |
| CCN(CC)P(=O)(Nc1ccc(SC(F)F)cc1)c1ccc(N(C)C)cc1NC(=O)c1ccco1 (stereo not drawn) | -7.82% (inactive) |
| CC(C)CCNC(=O)c1cccnc1Sc1ccccc1 | -21.6% (inactive) |
| CSc1ncnc2c1ncn2CC(=O)C1CCC2C3CCC4=CC(=O)CCC4(C)C3CCC12C (stereo not drawn) | -2.03% (inactive) |
| CCCN(CCc1ccccc1)C1CCc2c(O)cccc2C1 (stereo not drawn) | 99% (active) |
| O=C1NC(c2ccc(-c3ccccc3[N+](=O)[O-])o2)C(C(=O)c2ccc(Cl)cc2)C(O)(C(F)(F)F)N1 (stereo not drawn) | 55.4% (active) |
| CCOc1ccc(OCC(=O)OC(C)C(=O)NC2CCCCC2C)cc1 (stereo not drawn) | -13.2% (inactive) |
| O=C1CSC(c2cccc(F)c2)N1c1ccc(O)cc1 (stereo not drawn) | -4.16% (inactive) |
| Cc1cc(N2CCCC2=O)cc(C)c1S(N)(=O)=O | -18.2% (inactive) |
| COCCNC(=O)C1CCN(C(=O)C2CC(=O)N(c3ccc(C)cc3)C2)CC1 (stereo not drawn) | -6.43% (inactive) |
| Cc1ccc2cccc(OCCCOc3ccccc3CO)c2n1 | -2.17% (inactive) |
| O=c1[nH]c(=S)[nH]c(O)c1/C=C1\C=Nc2ccccc21 | -32.7% (inactive) |
| CSc1ncnc2c1ncn2CCCNCc1cccs1 | 0.128% (inactive) |
| COc1ccc(CCNCc2c(-c3ccccc3)n(C)c3ccccc23)cc1 | -20.4% (inactive) |
| COc1ccccc1Cc1c(-c2ccc(Cl)cc2)nc2ccc(Cl)cn12 | -4.81% (inactive) |

| SMILES | potentiation |
| --- | --- |
| O=C(CCC(=O)N1CCN(S(=O)(=O)c2ccc(Cl)cc2)CC1)NCc1cccc(C(F)(F)F)c1 | -1.2% (inactive) |
| CN(CC(=O)Nc1ccccc1Cl)C(=O)c1ccccc1SCC(=O)N1CCCC1 | -9.34% (inactive) |
| O=C(O)c1ccc(NN=CC2=C(N3CCOCC3)/C(=C/c3ccccc3)CC2)cc1 | 77.1% (active) |
| CC12CN3CCN(CC(C3)/C1=N\NC(=O)c1ccccc1N)C2 | -0.591% (inactive) |
| COc1ccc(N2CC(C(=O)NCCS(=O)(=O)N3CCN(c4ccccc4)CC3)CC2=O)cc1 (stereo not drawn) | -8.09% (inactive) |
| CCc1nc2ccc(C(=O)N(C)CCN(C)C)cn2c1N(CC)CCOC | -8.24% (inactive) |
| CCN(c1cccc(C)c1)S(=O)(=O)c1ccc(-c2coc(C)n2)cc1 | -22% (inactive) |
| CC(=O)N1CCN(c2ccccc2NC(=S)NC(=O)c2cc3ccccc3o2)CC1 | 1.52% (inactive) |
| CCCC(=O)N1CCC1(C)C(=O)NCc1ccc(C(C)C)cc1 (stereo not drawn) | -0.154% (inactive) |
| O=C(CC(CC(=O)c1ccccc1)c1ccco1)c1ccccc1 | -4.42% (inactive) |
| N#C/C(=C\C1=C(N2CCOCC2)C(=C\c2ccccc2)/CC1)C(=O)Nc1ccccc1F | -1.9% (inactive) |
| COc1cc(C(=O)N2CCN(S(=O)(=O)c3ccc(C(C)C)cc3)CC2)ccc1OCC(=O)N1CCOCC1 | 0.615% (inactive) |
| Cn1cc(/C=C/C(=O)N2CCCC(C(=O)c3ccc(C(F)(F)F)cc3)C2)cn1 (stereo not drawn) | -1.59% (inactive) |
| Cc1occc(=O)c1OCc1c(Cl)cccc1Cl | -9.29% (inactive) |
| CC1(C)CC(=O)C=C(NCCN2CCNCC2)C1 | -7.29% (inactive) |
| O=C(CCc1ccccc1)Nc1ccc(NC(=O)C2CCCCC2)nc1 | -8.09% (inactive) |
| CC(C)(C)S(=O)(=O)c1ccccc1-c1noc(-c2ccccc2)c1C(N)=O | -4.58% (inactive) |
| Cc1c2cn[nH]c(=O)c2c(C)n1Cc1ccc(F)cc1 | -5.05% (inactive) |
